Screens: PubChem, National Center for Advancing Translational Sciences (NCATS)
RORgamma inh = blocks mouse ROR gamma transcriptional activity; 310,000 compounds, 5.4% hits; Drosophila S2 Gal4-RORgamma UAS-luciferase reporter, 20 h; AID 2551; Potency, µM (highest dose often 53.6 µM), without a hit: top-dose activity change, negative = inhibition, most hits filed as inhibitors; further: nearly all actives have a fitted effect of over 60% in size
Target sequence (P51450 whole entry, looked up, the tested form may be a part): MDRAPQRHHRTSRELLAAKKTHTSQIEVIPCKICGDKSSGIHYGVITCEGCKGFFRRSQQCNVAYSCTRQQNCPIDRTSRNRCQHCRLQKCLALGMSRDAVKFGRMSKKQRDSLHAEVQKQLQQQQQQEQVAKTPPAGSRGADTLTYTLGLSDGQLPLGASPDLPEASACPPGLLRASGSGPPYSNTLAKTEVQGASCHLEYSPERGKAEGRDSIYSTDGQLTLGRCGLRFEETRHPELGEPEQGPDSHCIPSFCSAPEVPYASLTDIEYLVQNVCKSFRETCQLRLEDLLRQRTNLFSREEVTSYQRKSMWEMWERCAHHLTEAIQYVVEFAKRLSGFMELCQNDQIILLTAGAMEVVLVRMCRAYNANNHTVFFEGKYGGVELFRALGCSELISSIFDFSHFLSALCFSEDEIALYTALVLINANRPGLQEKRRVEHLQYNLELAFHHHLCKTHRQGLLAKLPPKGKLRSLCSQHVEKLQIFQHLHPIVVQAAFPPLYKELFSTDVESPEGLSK
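Schneider cells (Drosophila), stable Gal4 DBD–ROR gamma + UAS-luc; 1 hr cmpd preincubation; Cu2+ induction 700 uM final; 20 hr ambient; luminescence.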
Gal4-VP16 FLuc = Gal4-VP16 reporter inhibition counter-screen; 310,000 compounds, 3.5% hits; Drosophila S2 Gal4-VP16 UAS-luciferase, luminescence, 20 h; Potency, µM (series often up to 53.6 µM), for the others: top-dose activity, negative = inhibition, most hits filed as inhibitors;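 further: Gal4-VP16 expression switched on by copper sulfate through the metallothionein promoter; nearly all actives have a fitted effect of over 50% in size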
Luc counter = counter-screen: inhibitors of Kinase-Glo firefly luciferase; Kinase-Glo luciferase, ATP luminescence, 8 min; Potency, µM (titrated, usually from 38.3 µM), without a hit: at the highest dose activity change, negative = inhibition, usual class: inhibitors; 200,000 compounds, 0.28% hits; further: nearly all actives have a fitted effect of over 60% in size
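Compounds were added to a substrate mix at pH 7.2 (50 mM imidazole, 10 uM ATP, within the enzyme's linear range), followed by Kinase-Glo detection reagent; luminescence was measured after 8 minutes at ambient temperature.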
* marks the source's active call; other numbers are inactive results; [ ] = remark or other dose. An excerpt weighted towards active compounds, which were near 6.4% of everything screened. The call rests on the fitted dose curve; in most records, active means well fitted curve in the direction sought with a large enough effect; inconclusive means small, poorly fitted or top-dose-only effect, or another doubt; inactive means no such curve, though single readings can be large; an effect the other way counts as inactive or inconclusive. On the % scale 0 is the no-effect control and ±100 the full control effect; potency means the concentration at half of the fitted maximal effect.

For Cc1cccc(-n2cc(C(=O)O)c(=O)cc2C)c1 the results were RORgamma inh 21.8%, Gal4-VP16 FLuc 1.6% and Luc counter 0.2%.
O=C(N/N=C/c1cccc2ccccc12)c1cccs1 was read as RORgamma inh -29.3% and Gal4-VP16 FLuc 0.0%.
Cc1cc(N/N=C/c2ccc(F)cc2)nc(NCc2ccccc2)n1 was read as RORgamma inh 11.2µM* and Gal4-VP16 FLuc inconclusive.
Screening COC(=O)c1ccccc1NC(=S)NC(=O)COc1ccc(C(C)C)cc1 returned RORgamma inh 11.2µM*, Gal4-VP16 FLuc inconclusive and Luc counter 0.4%.
For Cc1ccc2c(C)nc(N/C(N)=N/S(=O)(=O)c3ccc([N+](=O)[O-])cc3)nc2c1 the results were RORgamma inh 21.0%, Gal4-VP16 FLuc 2.2% and Luc counter 0.6%.
For O=C(NCc1ccccc1)C1(C(F)(F)F)C/C(=C\Cc2ccccc2)CCCO1 (stereo not given) the results were RORgamma inh -2.8% and Gal4-VP16 FLuc 7.7%.
`CCC(=O)C(C(=O)OC)[C@H](CCc1ccccc1)NC(=O)OC` (stereo not given in full) gave RORgamma inh 2.6%, Gal4-VP16 FLuc 1.2% and Luc counter 0.5%.
Screening CC(C)(C)n1nnnc1C(c1cccnc1)N(Cc1ccccc1)Cc1cccs1 (stereo not given) returned RORgamma inh inconclusive, Gal4-VP16 FLuc inconclusive and Luc counter 0.9%.
COC(=O)c1ccn(Cc2ccccc2Cl)n1 was read as RORgamma inh -15.6% and Gal4-VP16 FLuc -19.6%.
`N#Cc1cnn2c3c(cnc12)C(=O)N1CCc2ccccc2C1C3` (stereo not given) gave RORgamma inh -17.2%, Gal4-VP16 FLuc -1.9% and Luc counter 1.0%.
`Cc1ccc(NC(=O)Cc2nn(C)c(=O)c3ccccc23)cc1F` gave RORgamma inh -19.2%, Gal4-VP16 FLuc 11.2µM* and Luc counter 0.1%.
For O=C(NCCCc1ccc(F)cc1)C1CCC(=O)N(CC2CCCCC2)C1 (stereo not given) the results were RORgamma inh 21.8% and Gal4-VP16 FLuc 1.4%.
`CC1=C(C)/C(=N/OC(=O)c2cccc([N+](=O)[O-])c2)C=CC1=O` gave RORgamma inh 3.55µM*, Gal4-VP16 FLuc 3.55µM* and Luc counter -3.7%.
For O=[N+]([O-])C(/C=C(\Cl)[N+](=O)[O-])=C(N1CCCCC1)N1CCCCC1 the results were RORgamma inh inconclusive, Gal4-VP16 FLuc 14.1µM* and Luc counter -0.6%.
Cc1cc(NCCN2CCOCC2)n2ncc(-c3ccccc3)c2n1 was read as RORgamma inh 3.55µM*, Gal4-VP16 FLuc 10µM* and Luc counter 9.6%.
For O=C(O)c1ccc(CN2C(=O)c3ccc(Oc4ccc([N+](=O)[O-])cc4)cc3C2=O)cc1 the results were RORgamma inh -3.4% and Gal4-VP16 FLuc -14.9%.
Screening O=S(=O)(N/N=C/c1ccc2c(c1)OCCO2)c1ccccc1 returned RORgamma inh 23.3%, Gal4-VP16 FLuc -18.7% and Luc counter -1.5%.
`COc1cc(OC)c(OC)cc1/C=C/c1cc(C(=O)O)c2ccccc2n1` gave RORgamma inh -13.2%, Gal4-VP16 FLuc 1.8% and Luc counter 0.0%.
Cc1cc(C(F)(F)F)nn1Cc1ccc(C(=O)NCc2ccco2)o1 was read as RORgamma inh 10µM*, Gal4-VP16 FLuc inconclusive and Luc counter -0.3%.
`O=C(O)c1cc(N/N=C/c2ccc3c(c2)OCCO3)ccc1Cl` gave RORgamma inh inconclusive, Gal4-VP16 FLuc 11.2µM* and Luc counter -2.2%.
`CN(C)S(=O)(=O)c1cccc(C(=O)Nc2ccc(S(=O)(=O)N3CCCC3)cc2)c1` gave RORgamma inh 29.2%, Gal4-VP16 FLuc 8.9% and Luc counter 2.3%.
Screening CCCn1c(CNC(=O)Cc2ccccc2)nc2ccccc21 returned RORgamma inh 5.3%[0.365 µM] and Luc counter -3.1%.
Screening COc1cccc(NC(=S)NC2CC3CCCC(C2)N3CC(C)C)c1 (stereo not given) returned RORgamma inh 10µM*, Gal4-VP16 FLuc 6.9% and Luc counter -1.6%.
Screening CCNc1ncc2nc(CCc3ccccc3)c(=O)n(C)c2n1 returned RORgamma inh inconclusive, Gal4-VP16 FLuc -16.4% and Luc counter -2.3%.
Screening O=C(CSCc1ccccc1)N/N=C/c1ccccc1OCc1ccccc1 returned RORgamma inh -6.5% and Gal4-VP16 FLuc -4.7%.
`CCn1cc(C(=O)O)c(=O)c2cnc(N3CCN(C(=S)Nc4ccccc4C(F)(F)F)CC3)nc21` gave RORgamma inh -0.2% and Gal4-VP16 FLuc 0.0%.
`CC(=O)OCCC(NS(=O)(=O)OCC(Cl)(Cl)Cl)c1ccccc1` (stereo not given) gave RORgamma inh -11.1% and Gal4-VP16 FLuc 3.5%.
For O=C(NC1CCNCC1)C1CC1 the results were RORgamma inh -8.9%, Gal4-VP16 FLuc -4.5% and Luc counter -2.5%.
